Source: PubChem
Rows were chosen to be rich in hits. Some 19% of all compounds tested hit in one or more screens of this group.
HepG2 viability: qHTS for Inhibitors of TGF-b: Cytotox Counterscreen; HepG2 CAGA-GFP viability, ATP luminescence, 18 h; Potency, µM (top dose mostly 46.1 µM), most hits filed as cytotoxic; 0.76% of 410,000 active; AID 588856, 2011
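CellTiter-Glo luminescence gave cytotoxicity after 18 hours at 37 degrees C. The cells were HepG2 CAGA-GFP in 1% FBS DMEM, stimulated with 500 pg/mL TGF-beta after compound addition. %Activity was normalised to no-cell wells (complete cell-killing) and DMSO (no toxicity), and curves were fitted and classified.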
TDP1 cell noCPT: qHTS for Inhibitors of human tyrosyl-DNA phosphodiesterase 1 (TDP1): qHTS in cells in absence of CPT | DT40 Tdp1-/- hTDP1 cells, no CPT, ATP luminescence, 48 h | Potency, µM (titrated, usually from 46.2 µM), actives largely listed as inhibitors | 15% of 420,000 active; also: nearly all actives have a fitted effect of over 55% in size
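Chicken DT40 Tdp1-/- cells stably complemented with human TDP1 were seeded at 400 cells/well with DMSO in place of 20 nM camptothecin. After compound pinning, cells grew at least 48 hr at 37 °C; viability read by CellTiter-Glo luminescence.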
TDP1 cell CPT: qHTS for Inhibitors of human tyrosyl-DNA phosphodiesterase 1 (TDP1): qHTS in cells in presence of CPT; chicken DT40 Tdp1-/-;hTDP1 cells + 20 nM CPT, ATP luminescence, 48 h; Potency, µM (top dose mostly 46.2 µM), usual class: inhibitors; 12% of 420,000 active; also: nearly all actives have a fitted effect of over 55% in size
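Cell growth measured by CellTiter-Glo luminescence after a minimum 48 h, 37 C compound exposure with 20 nM CPT in Tdp1-knockout DT40 cells stably expressing hTDP1, seeded 400/well; qHTS titration format.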
S-ASM inh: Inhibitors of Secretory Acid Sphingomyelinase (S-ASM): qHTS | Sphingomyelin phosphodiesterase (Homo sapiens), P17405 | placental ASM, HMU-PC fluorogenic substrate, 60 min | Potency, µM (titrated, usually from 57.5 µM), hits mostly inhibitors | 0.006% of 340,000 active | AID 504937, 2011
Target sequence (P17405 47-631 limits assumed): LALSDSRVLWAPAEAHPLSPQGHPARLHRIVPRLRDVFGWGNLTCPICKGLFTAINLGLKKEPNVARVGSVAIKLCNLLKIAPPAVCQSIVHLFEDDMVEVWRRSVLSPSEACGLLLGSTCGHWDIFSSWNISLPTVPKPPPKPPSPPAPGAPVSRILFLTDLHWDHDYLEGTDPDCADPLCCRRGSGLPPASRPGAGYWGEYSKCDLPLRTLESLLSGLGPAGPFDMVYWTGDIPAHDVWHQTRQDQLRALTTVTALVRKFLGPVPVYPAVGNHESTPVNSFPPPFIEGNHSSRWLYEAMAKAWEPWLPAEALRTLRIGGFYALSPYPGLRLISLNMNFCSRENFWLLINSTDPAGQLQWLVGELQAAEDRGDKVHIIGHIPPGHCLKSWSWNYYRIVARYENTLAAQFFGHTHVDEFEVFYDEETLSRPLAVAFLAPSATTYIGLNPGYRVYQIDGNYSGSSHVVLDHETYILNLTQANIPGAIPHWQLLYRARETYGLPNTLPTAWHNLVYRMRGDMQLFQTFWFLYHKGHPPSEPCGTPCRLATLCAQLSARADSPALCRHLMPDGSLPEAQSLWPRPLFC
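Steps: dispense placental human ASM, pin compound, wait 10 min at room temperature, add HMU-PC0 substrate at 9 uM final, incubate 60 min at 37 °C, add stop solution raising pH to 10, read fluorescence.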
TGFb SMAD3 inh: qHTS for Inhibitors of TGF-b; HepG2 CAGA-GFP TGF-b/SMAD3 reporter, GFP fluorescence, 18 h; TGF-beta stimulated, 500 pg/mL final; Potency, µM (doses to about 46.1 µM), most hits filed as inhibitors; 1.2% of 410,000 active; AID 588855, 2011; also: nearly all actives have a fitted effect of over 65% in size
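TGF-beta reporter screen: HEPG2 CAGA-GFP, 1% FBS, 500 pg/mL TGF-beta final, 18 h; per-cell GFP summed per well; curves fitted and categorized by class.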
IL-1B inflam inh: qHTS for Inhibitors of Inflammasome Signaling: IL-1-beta AlphaLISA Primary Screen; THP-1 LPS/ATP IL-1B secretion, AlphaLISA, 16 h; active compounds read low; activity change, % at 57.5 µM; 4.7% of 360,000 active; in the data active = activity change below about -50%; inconclusive = mostly about -30% to -49%
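THP-1 cells pretreated 1 hr with compounds (up to 57.5 uM final), then stimulated with LPS (250 ng/mL final) plus ATP (1.25 mM final); secreted IL-1B measured by AlphaLISA after 16 hr, decreased signal indicating inhibition.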
Large screens that a line does not name were inactive. Unless noted, calls follow the shape of the dose curve; as a rule, active = well fitted curve in the direction sought with a large enough effect; inconclusive = small, poorly fitted or top-dose-only effect, or another doubt; inactive = no such curve, though single readings can be large; an effect the other way counts as inactive or inconclusive.

COc1ccc(C(CNC(=O)Nc2cccc(C)c2)N2CCN(C)CC2)cc1 (centres undefined)	none
O=C(Cc1ccc(F)cc1)Nc1ccc(F)c([N+](=O)[O-])c1	TDP1 cell noCPT inconclusive, TDP1 cell CPT inconclusive
CC(N=C1NS(=O)(=O)c2ccccc21)C(=O)NCc1ccc(F)cc1 (centres undefined)	none
COCCCNC(=O)C[C@H]1C[C@H](C(=O)N2CCOCC2)[C@@]2(CCC3CCCC3)c3[nH]c4cc(-c5ccco5)ccc4c3CCN2C1=O	TDP1 cell noCPT inconclusive, TDP1 cell CPT inconclusive, TGFb SMAD3 inh inconclusive, IL-1B inflam inh inconclusive
CCC(C)[C@H]1CNCCN1CCc1cc(C(F)(F)F)cc(C(F)(F)F)c1 (some centres undefined)	TDP1 cell noCPT 18µM, TDP1 cell CPT inconclusive, TGFb SMAD3 inh inconclusive, IL-1B inflam inh -66
O=[N+]([O-])c1ccc(C(O)CN2CCN(C/C=C/c3ccccc3)CC2)cc1 (centres undefined)	TDP1 cell noCPT 29µM, TDP1 cell CPT inconclusive, IL-1B inflam inh inconclusive
Cc1cc2n(n1)CCC(=O)N2Cc1ccc(C(=O)Nc2ccc(Br)c(C)c2)cc1	TDP1 cell noCPT inconclusive, TGFb SMAD3 inh inconclusive (no result: S-ASM inh, IL-1B inflam inh)
Fc1cccc(NC(=S)Nc2cccnc2)c1	TDP1 cell noCPT inconclusive
COc1ccc(-c2nc(CN3CCN(C(=O)c4ccco4)CC3)c(C)o2)c(OC)c1C	TDP1 cell noCPT 18µM, TDP1 cell CPT inconclusive, TGFb SMAD3 inh inconclusive
COc1cccc(N2CCN(C(=O)CN(C)S(=O)(=O)c3ccc4c(c3)CCC(=O)N4)CC2)c1	TDP1 cell noCPT 18µM, TDP1 cell CPT 29µM
Cc1cccc(-n2ncc3c2CCCC3NC(=O)c2ccc[n+]([O-])c2)c1C (centres undefined)	TDP1 cell noCPT inconclusive, TDP1 cell CPT 12µM
CC(=O)Nc1cc(-c2ccc(N3CCN(C)CC3)cc2)cn2c(-c3ccc(S(C)(=O)=O)cc3)cnc12	TDP1 cell noCPT 21µM, TDP1 cell CPT 15µM (no result: S-ASM inh)
CN(CC(=O)Nc1c(Cl)cccc1Cl)C(=O)c1sccc1-c1ccccc1	TDP1 cell noCPT inconclusive, TDP1 cell CPT inconclusive
CCOC(=O)N1CCN(S(=O)(=O)N2CCCC(C(=O)NCc3cc(Br)ccc3OC)C2)CC1 (centres undefined)	TDP1 cell noCPT 13µM, TDP1 cell CPT 18µM, TGFb SMAD3 inh inconclusive (no result: S-ASM inh)
O=C(CNS(=O)(=O)c1ccccc1)NCC(=O)OCc1ccc(Br)cc1	TDP1 cell noCPT inconclusive, TDP1 cell CPT 21µM
CCCCCCc1cc2cc(S(=O)(=O)c3ccc(F)c(Cl)c3)c(=O)oc2cc1O	TDP1 cell noCPT 7.31µM, TDP1 cell CPT 5.8µM, IL-1B inflam inh -51.2
OC[C@@H]1CN(Cc2cccc3ccccc23)C[C@H](n2cnc3c(NCc4ccco4)ncnc32)O1	TDP1 cell noCPT 20.6µM, TDP1 cell CPT 20.6µM, IL-1B inflam inh inconclusive (no result: S-ASM inh)
O=C(NCCOc1ccccc1)c1cc([N+](=O)[O-])ccc1N1CCOCC1	TDP1 cell noCPT 1.64µM, TDP1 cell CPT 1.84µM, TGFb SMAD3 inh inconclusive
Cc1nc2ccccc2n1-c1nc(-c2ccco2)cc(C(F)(F)F)n1	TDP1 cell noCPT 2.91µM, TDP1 cell CPT 3.66µM, TGFb SMAD3 inh inconclusive, IL-1B inflam inh inconclusive
O=C(CSc1ccc2nnc(-c3cccnc3)n2n1)c1ccccc1	none
Cc1cccc(-c2ccc(NC(=O)C3CCN(CC4CC4)CC3)cc2)c1	TDP1 cell noCPT 18.4µM, TDP1 cell CPT inconclusive, TGFb SMAD3 inh inconclusive, IL-1B inflam inh inconclusive
COc1ccc(C(NC(=O)C2CCN(CCCc3ccccc3)CC2)c2ccccn2)cc1 (centres undefined)	none (no result: S-ASM inh)
COC(=O)c1ccc(CNC(=O)c2nc(Cn3nc(C)c(Br)c3C)no2)cc1	TGFb SMAD3 inh inconclusive (no result: TDP1 cell noCPT, TDP1 cell CPT, S-ASM inh, IL-1B inflam inh)
CCn1c(SCC(=O)Nc2ccccc2N2CCCCC2)nc2c1c(=O)n(C)c(=O)n2C	TDP1 cell noCPT 16.4µM, TDP1 cell CPT 18.4µM
CCCCCCc1cc2cc(C(=O)OCC)c(=O)oc2cc1O	none
Cc1nc2ncnn2c(N2CCCC(C(=O)Nc3ccccc3Br)C2)c1C (centres undefined)	TDP1 cell noCPT 15µM, TDP1 cell CPT inconclusive
COc1ccc(-c2cc(NC=O)c3ncc(-c4ccc(OC)c(OC)c4)n3c2)cc1	TDP1 cell noCPT 1µM, TDP1 cell CPT 0.73µM, TGFb SMAD3 inh inconclusive (no result: S-ASM inh)
Cc1noc(C)c1CCC(=O)Nc1c(C(C)C)cccc1C(C)C	none
O=C(NNS(=O)(=O)c1ccccc1)C1CCCCC1	none
COc1ccc(C(CNC(=O)c2oc3ccccc3c2C)N2CCCC2)cc1 (centres undefined)	TDP1 cell noCPT inconclusive, TDP1 cell CPT 20.6µM
Cc1nc2nc(C)c(NS(=O)(=O)c3ccc(F)cc3)c(=O)n2[nH]1	none (no result: S-ASM inh, IL-1B inflam inh)
COc1ccc(-c2nc(CCNC(=O)c3cc(OC)c(OC)c(OC)c3)cs2)cc1	TDP1 cell noCPT 13µM, TDP1 cell CPT 13µM, TGFb SMAD3 inh inconclusive (no result: S-ASM inh, IL-1B inflam inh)
CC(c1ccco1)N(C(=O)c1ccccc1NS(=O)(=O)c1ccc(Cl)c([N+](=O)[O-])c1)c1ccccn1 (centres undefined)	TDP1 cell noCPT inconclusive, TDP1 cell CPT inconclusive, IL-1B inflam inh -85.6
COCc1cc(C)nc(Sc2nc3c(c(=O)n(C)c(=O)n3C)n2C)c1C#N	none
Cc1onc(-c2ccccc2)c1C(=O)NCC(O)c1ccccc1 (centres undefined)	none
O=C(NCc1ccccc1CN1CCCC1)C1CCN(S(=O)(=O)c2ccc(F)c(F)c2)CC1	IL-1B inflam inh -51
COCC(=O)Nc1cc(C(=O)NC2CCc3ccccc32)c2c(c1)nc(-c1ccncc1)n2C (centres undefined)	TDP1 cell noCPT inconclusive (no result: HepG2 viability, S-ASM inh, TGFb SMAD3 inh, IL-1B inflam inh)
CCOC(=O)c1c(CC(C)C)csc1NC(=O)COC(=O)c1cc(OC)c(OC)cc1[N+](=O)[O-]	TDP1 cell noCPT 5.8µM, TDP1 cell CPT 12µM
CCOc1ccc(NC(=O)N2CCC(CN3CCCCCC3)CC2)cc1	TDP1 cell noCPT inconclusive, TDP1 cell CPT 18.4µM (no result: S-ASM inh, IL-1B inflam inh)
COc1ccc2cc(C(=O)c3ccccc3)c(=O)oc2c1	none
CC(C)(C)c1ccc(C(=O)N2CCC(c3noc(-c4ccc(S(=O)(=O)N5CCCC5)cc4)n3)CC2)cc1	TDP1 cell noCPT 18µM, TDP1 cell CPT 21µM (no result: S-ASM inh, IL-1B inflam inh)
Cc1cc(Cl)ccc1N=C1N=C(N)c2ccccc21	TDP1 cell noCPT inconclusive, TDP1 cell CPT inconclusive
CC(C)(C)c1ccccc1NC(=O)c1cnn2c(C(F)F)cc(-c3ccccc3)nc12	none (no result: S-ASM inh, IL-1B inflam inh)
